Screening data as filed in PubChem BioAssay.
p53 reactivation – mutant p53 re-activation in reporter cells. H1299 p53-A138V BP100-luciferase reporter, luminescence, 24 h. Potency, µM (series often up to 92.2 µM), without a hit: at the highest dose activity change, positive = activation, most hits filed as activators. hit rate 0.063% among 320,000. AID 504706; also: potency is read from the fitted curve at half-maximal effect; % of control where 0% means no effect; nearly all actives have a fitted effect of over 45% in size
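p53-null H1299 cells stably carrying temperature-sensitive p53-A138V and a BP100-luciferase reporter were pinned with compounds (4-point, 1:5 series) and held 24 hrs at 37 deg C. Luminescence was read 10 min after detection reagent.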
Giardia killer – Giardia lamblia killing; Giardia lamblia trophozoite viability; activity change, % at 7.66 µM, hits read low; hit rate 0.15% among 340,000; in the data active = activity change below about -80%; inconclusive = between about -30% and that limit;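 also: parasites exposed to compound for two days anaerobically before the ATP read; % is scaled to controls: 0 for no effect and ±100 for the full control effect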
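Each well holds 100 Giardia trophozoites and compound. After two days (48 hrs) at 37 deg C in anaerobic conditions, ATP is quantified by luminescence.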
RORgamma inh – inhibitors of mouse ROR gamma transcriptional activity. P51450. Drosophila S2 Gal4-RORgamma UAS-luciferase reporter, 20 h. Potency, µM (highest dose often 53.6 µM), for the others: top-dose activity change, negative = inhibition, hits mostly inhibitors. hit rate 5.4% among 310,000. AID 2551; also: potency is read from the fitted curve at half-maximal effect; % is scaled to controls: 0 for no effect and ±100 for the full control effect; nearly all actives have a fitted effect of over 60% in size
Target sequence (P51450 whole entry, looked up, the tested form may be a part): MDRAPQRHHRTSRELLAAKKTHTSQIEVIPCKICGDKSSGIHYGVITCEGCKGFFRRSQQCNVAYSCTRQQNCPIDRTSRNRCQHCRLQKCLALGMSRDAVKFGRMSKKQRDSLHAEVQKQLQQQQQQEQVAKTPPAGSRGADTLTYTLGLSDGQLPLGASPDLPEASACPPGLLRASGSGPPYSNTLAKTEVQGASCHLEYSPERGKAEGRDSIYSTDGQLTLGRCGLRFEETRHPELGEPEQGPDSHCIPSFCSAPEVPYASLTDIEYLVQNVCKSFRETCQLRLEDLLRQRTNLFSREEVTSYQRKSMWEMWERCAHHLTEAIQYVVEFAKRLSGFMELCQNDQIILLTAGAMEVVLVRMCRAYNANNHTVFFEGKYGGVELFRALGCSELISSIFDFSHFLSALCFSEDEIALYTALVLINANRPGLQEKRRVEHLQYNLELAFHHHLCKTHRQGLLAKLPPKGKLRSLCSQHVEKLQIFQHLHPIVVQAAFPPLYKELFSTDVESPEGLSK
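In this cell-based reporter format, copper sulfate (700 uM final) drives Gal4–ROR gamma fusion expression from a metallothionein promoter in Drosophila Schneider cells; compounds preincubated 1 hr, reporter read after 20 hr at ambient temperature.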
ELG1 repair inh – inhibitors of ELG1-dependent DNA repair in HEK293T cells. HEK293T ELG1-luciferase reporter, luminescence, 16 h; DNA damage induced by 5-fluorouridine. Potency, µM (titrated, usually from 46.1 µM), inactives show top-dose activity change, negative = inhibition, most hits filed as inhibitors. hit rate 2.3% among 330,000; also: potency is read from the fitted curve at half-maximal effect; % is scaled to controls: 0 for no effect and ±100 for the full control effect; nearly all actives have a fitted effect of over 55% in size
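Overnight (16 hr) co-exposure of 2,000 cells/well to 5-fluorouridine and compound at 37 °C preceded detection. Luciferase was quantified via ONE-Glo luminescence; loss of signal denotes inhibition.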
Gal4-VP16 FLuc – Gal4-VP16 reporter inhibition counter-screen; hit rate 3.5% among 310,000; Potency, µM (highest dose often 53.6 µM), for the others: at the top dose activity, negative = inhibition, actives largely listed as inhibitors; Drosophila S2 Gal4-VP16 UAS-luciferase, luminescence, 20 h; AID 2546;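 also: Gal4-VP16 expression switched on by copper sulfate through the metallothionein promoter; potency is read from the fitted curve at half-maximal effect; % is scaled to controls: 0 for no effect and ±100 for the full control effect; nearly all actives have a fitted effect of over 50% in size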
BRCA1 expr act – BRCA1 expression activation | hit rate 1.1% among 380,000 | MCF7-BRCA1-FFLuc reporter, luminescence, 48 h; response scale: scaled: vehicle 0%, 10 µM genistein 100% | Potency, µM (doses to about 46.1 µM), for the others: top-dose activation, actives largely listed as activators; also: potency is read from the fitted curve at half-maximal effect; nearly all actives have a fitted effect of over 80% in size
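Quantitative HTS in MCF7 cells stably reporting BRCA1 expression via firefly luciferase. Compound treatment lasts 48 h at 37 °C in phenol-red free MEM. Activation is expressed relative to genistein at 10 microM and DMSO.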
The depositor's hits bear a star; ? = inconclusive; / = not tested or not shown; [ ] = remark or other dose. Hits are enriched below; roughly 7.6% of the tested compounds scored in any of these assays. Unless noted, calls follow the shape of the dose curve; as a rule, active = well fitted curve in the direction sought with a large enough effect; inconclusive = small, poorly fitted or top-dose-only effect, or another doubt; inactive = no such curve, though single readings can be large; an effect the other way counts as inactive or inconclusive.

SMILES | p53 reactivation | Giardia killer | RORgamma inh | ELG1 repair inh | Gal4-VP16 FLuc | BRCA1 expr act
CCC1CCCCN1S(=O)(=O)c1ccc(NC(=O)c2cccnc2)cc1 (stereo not given) | -3% | -10 | 2% | 13% | -3% | -19%
CC(C)(C)SCCNC(=O)c1ccc(NS(C)(=O)=O)cc1 | ? | 14 | 38% | ? | 2% | 84%
CCOc1ccc(-c2cc(C(=O)N3CCN(c4ccccn4)CC3)c3ccccc3n2)cc1 | ? | ? | 1% | ? | -23% | -20%
Cc1nnc(N=c2ssnc2Cl)o1 | 4% | 1 | / | ? | / | -3%
COc1cccc(Cn2c(=O)cnc3cnc(N4CCN(C)CC4)nc32)c1 | / | / | 35% | / | -10% | /
CN(CC(=O)NNC(=O)CNC(=O)c1cccs1)S(=O)(=O)c1ccc(Cl)cc1 | -4% | 0 | / | 8% | / | 0%
COC(=O)c1nn(-c2ccccc2)c(Sc2ccccc2)c1/C=N/O | -3% | -14 | -2% | ? | -8% | -4%
O=C(/C=C/c1ccccc1)NC(=S)Nc1ccc(CN2CCOCC2)cc1 | -11% | -4 | 4µM* | ? | ? | -21%
Cc1ccc(N2CCN(/N=C/c3cccnc3)CC2)cc1 | -4% | 7 | 22% | ? | 5% | -7%
O=C(NC(=S)Nc1cccnc1Cl)c1ccc(Cl)cc1 | ? | 6 | 8.9µM* | ? | ? | ?
Cc1ccc(S(=O)(=O)n2nc(-c3ccco3)nc2SCc2ccccc2)cc1 | 24% | -7 | -17% | ? | 2% | 11µM*
O=[N+]([O-])c1ccc(Cc2ccncc2)cc1 | 4% | -9 | 6% | -9% | 8% | -34%
NC(N)=NCCCC(NC(=O)C(N)Cc1ccc(O)cc1)C(=O)O (stereo not given) | / | / | -4% | / | -9% | /
O=C(Nc1cnn(Cc2ccc(Cl)cc2)c1)c1ccc([N+](=O)[O-])cc1 | -1% | 2 | ? | 21µM* | 2% | -47%
COc1cc(OC)cc(C(=O)N[C@H](C(=O)NCCc2c[nH]c3ccccc23)C(C)C)c1 | 1% | 6 | 44% | -15% | ? | -17%
COCCNC(=S)Nc1ccc(S(=O)(=O)Nc2ncccn2)cc1 | 15% | 3 | -3% | -19% | 6% | -12%
Cc1noc(C)c1COc1ccc(C(=O)NCCc2ccccn2)cc1 | 0% | -25 | 15% | ? | ? | -1%
O=C1c2ccc3c4c(ccc(c24)C(=O)N1NC(=O)C(F)(F)F)CC3 | -1% | -11 | -22% | 3% | -10% | 40%
COc1ccc2cc(C(=O)C3CCCN(C(=O)Cc4c(C)noc4C)C3)ccc2c1 (stereo not given) | -3% | -9 | 25% | -24% | -8% | -24%
CC(NC(=O)C12CC3CC(CC(C3)C1)C2)C(=O)NN=Cc1ccc([N+](=O)[O-])o1 (stereo not given) | ? | -93* | / | -24% | / | -84%
CN(C)/C=C(\C#N)S(=O)(=O)c1ccccc1 | 0% | -3 | -13% | -11% | 3% | 15%
O=C(COc1ccc(Cl)cc1Cl)NNC(=S)NCc1ccco1 | 3% | -17 | 3.2µM* | 24% | ? | 63%
CC(=O)N1CCC(=NNc2ncc(C(F)(F)F)cc2Cl)CC1 | 0% | -16 | 3.2µM* | -5% | ? | -81%
NC1=NC(=Nc2cccc(S(N)(=O)=O)c2)c2ccccc21 | 6% | 13 | -19% | 17% | 0% | -20%
CC(Oc1ccccc1)C(=O)Nc1nnc(S(=O)(=O)N2CCCCC2)s1 (stereo not given) | -3% | -84* | 7% | 15% | -9% | 6%
SMILES | p53 reactivation | Giardia killer | RORgamma inh | ELG1 repair inh | Gal4-VP16 FLuc | BRCA1 expr act
CCC(=O)N1CCC1(C)C(=O)Nc1ccc(F)cc1 (stereo not given) | / | / | / | / | / | 11%
Cc1cccc(OCc2n[nH]c(=S)o2)c1C | -5% | -12 | ? | 2% | 25% | 14%
COCC(=O)N1CCC2(CC1)CCN(C(=O)Nc1ccc(OC)cc1)CC2 | / | / | 7% | / | 3% | /
Cc1cc(S(=O)(=O)N2CCN=C2c2ccccc2)c(C)cc1Cl | -4% | -11 | 1.3µM* | -6% | -8% | -1%
Cc1snc(SCC(=O)N/N=C(\N)COc2ccc(F)cc2)c1C#N | 1% | 9 | 2.5µM* | 19% | 4.5µM* | 0%
COc1ccc(Nc2nc(C)c(-c3ccccc3)s2)cc1 | ? | -6 | 11µM* | ? | ? | ?
COc1ccc(C(=O)N2N=C(c3ccc(NS(C)(=O)=O)cc3)CC2c2cccs2)cc1 (stereo not given) | -2% | -4 | -5% | 18µM* | 1% | -49%
COc1ccc2cc1Oc1ccc(cc1)C[C@H]1c3c(cc(OC)c4c3Oc3c(ccc5c3[C@H](C2)N(C)CC5)O4)CCN1C | 0% | ? | / | ? | / | 13%
COc1ccccc1N1CCN(Cc2ccc(Br)o2)CC1 | 12% | 3 | 12% | -1% | 20µM* | 6%
CCOc1ccccc1N=Nc1c(C)[nH]n(C(N)=S)c1=O | -4% | 2 | 0.45µM* | -7% | 1.3µM* | -59%
COc1ccc(-c2nnc(NC(=O)c3ccc(F)cc3)o2)cc1 | 11% | -18 | 0.11µM* | ? | ? | 5%
C=CC[C@@H](Cc1ccc(F)cc1)C(=O)OC[C@@H]1CCCN1C(=O)[C@@H](CC=C)CC(=O)N[C@H](CO)Cc1ccccc1 | 6% | -2 | / | 21µM* | / | -28%
Cn1c(/C=C/c2ccc(Cl)cc2Cl)c([N+](=O)[O-])c(=O)n(C)c1=O | 5% | -2 | 11µM* | ? | ? | -60%
CCN(CC)c1ccc2cc(NC(=O)CCC(=O)O)c(=O)oc2c1 | -20% | -25 | 0.79µM* | 0% | 1.3µM* | -95%
CCOC(=O)N1CCC(NCCNC(=O)c2cccs2)CC1 | -2% | 0 | 0% | ? | -2% | 5%
Cc1ccc(NC(=S)NN2CCOCC2)c(C)c1 | 2% | 1 | 11µM* | 13% | ? | 2%
Cc1ccc(S(=O)(=O)NNC(=O)CCC(=O)Nc2ccc(C)cc2C)cc1 | -6% | -9 | -11% | -8% | ? | -5%
Cc1cccnc1Nc1nc(-c2ccc(O)cc2)cs1 | ? | -29 | -42% | ? | ? | 4.5µM*
CC(C)CNC(=S)NNC(=O)CC(C)O (stereo not given) | 0% | -23 | 0% | 0% | 0% | -3%
